Experimental data taken from PubChem BioAssay (Tox21).
A number with no mark means an inactive call. The source made the active and inactive calls. The call rests on the fitted dose curve; in most records, active means well fitted activation curve with a large enough effect in the repeat runs; inconclusive means weak or mixed curves; inactive means flat fitted curve, though single readings scatter.

Each compound was assayed against KiSS-1 receptor (Homo sapiens) (UniProt Q969F8) (assay: Human kisspeptin (KISS1R) small molecule agonists, calcium flux assay in KISS1R-HEK293 cells (AID 1920064)). Details: KISS1R-HEK293, calcium flux fluorescence, agonist; series mostly up to 76.8 µM.
Description: National Center for Advancing Translational Sciences [NCATS]
Division of Preclinical Innovation [DPI]
U.S. Environmental Protection Agency [EPA]
National Institutes of Environmental Health Sciences [NIEHS]
National Toxicology Program [NTP]
U.S. Food and Drug Administration [FDA]
Kisspeptin and its receptor KISS1R play key roles in mammalian reproduction due to their involvement in the onset of puberty and control of the hypothalamic-pituitary-gonadal axis such as regulates GnRH release from the hypothalamus. The kisspeptin/KISS1R system also plays a direct role in peripheral organs (including the ovary, testis, uterus, and placenta) and is implicated in reproductive diseases such as miscarriage and polycystic ovary syndrome (PCOS). Abnormal KISS1R activity is associated with abnormal puberty, infertility, endometriosis, and hormone-dependent tumors. The KISS1 receptor (KISS1R, also called GPR54), a G-protein-coupled receptor (GPCR), acts (through phospholipase C) to increase intracellular inositol trisphosphate and then release intracellular calcium stores. Cell-based KISS1R-HEK293 assay is using HEK293 cells that have been genetically engineered to express the human KISS1R, which activity can be measured by calcium signaling. A compound/drug can activate (agonist) KISS1R that can be monitored by levels of intracellular calcium.
KISS1R-HEK293 cells developed by Codex Corp contain human KISS1R gene, which was stably integrated into HEK 293 cells. The compound activation can be detected by fluorescence intensity via calcium flux assay. This cell line has been used to screen the Tox21 10K compound library to identify agonists of KISS1R.
KISS1R-Hek293 cells were dispensed at 1500 cells/4uL/well in 1536-well black wall/clear bottom plates using a multidrop dispenser. After the assay plates were incubated at a 37 C/5% CO2 incubator for 18 hours, 4 microL of Calcium Dye Solution was added to each well. The plates were incubated at 37 C for 1 hour. And then 23 nL of compounds dissolved in DMSO, positive controls, or DMSO only was transferred to the assay plate by a pin tool station. The fluorescence intensity in the plates was measured using FDSS 7000EX kinetic plate reader with a filter set of Ex/Em=480/540 for 3 min at 1 sec intervals. Each test compound was measured at 15 concentrations and in triplicates.
On the % scale 0 is the no-effect control and ±100 the full control effect.

Sequence of KiSS-1 receptor (Homo sapiens) (Q969F8 whole entry, looked up): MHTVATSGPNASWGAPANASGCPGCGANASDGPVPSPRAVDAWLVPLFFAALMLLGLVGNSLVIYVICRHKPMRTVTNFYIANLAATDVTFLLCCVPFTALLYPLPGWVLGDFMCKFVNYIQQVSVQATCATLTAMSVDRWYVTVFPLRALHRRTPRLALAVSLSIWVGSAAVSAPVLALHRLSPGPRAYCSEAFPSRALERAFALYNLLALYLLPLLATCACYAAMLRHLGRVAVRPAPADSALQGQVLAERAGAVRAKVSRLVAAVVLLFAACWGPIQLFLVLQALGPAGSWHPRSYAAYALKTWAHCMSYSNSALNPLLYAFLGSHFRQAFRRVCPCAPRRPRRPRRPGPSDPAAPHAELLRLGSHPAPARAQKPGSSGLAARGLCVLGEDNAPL

SMILES	outcome	activation
O=C1CC2(CCCC2)CC(=O)N1	inactive	
COc1cc(NS(=O)(=O)c2ccc(N)cc2)nc(OC)n1	inactive	
Cc1c(N)cccc1[N+](=O)[O-]	inactive	
O=S(=O)(c1ccccc1)c1ccc(Cl)cc1	inactive	
O=C(/C=C/c1ccc(O)c(O)c1)O[C@@H]1C[C@](O)(C(=O)O)C[C@@H](O)[C@H]1O	inactive	
O=C(CCC1CCN(Cc2ccccc2)CC1)c1ccc2c(c1)NCCCC2	inactive	
CN1CCN(CCCN2c3ccccc3Sc3ccc(C(F)(F)F)cc32)CC1	inactive	
CCN(O)CC	inactive	
CCC(=O)c1c(O)cc(O)cc1O	inactive	
C[C@@H]1C[C@H]2[C@@H]3CCC4=CC(=O)C=C[C@]4(C)[C@@]3(F)[C@@H](O)C[C@]2(C)[C@H]1C(=O)CO	inactive	
C[C@]12C=CC(=O)C=C1[C@@H](F)C[C@@H]1[C@@H]2[C@@H](O)C[C@@]2(C)[C@H]1CC[C@]2(O)C(=O)CO	inactive	
CCCCOC(=O)C(C)CC (stereo not given)	inactive	
CC(C)OC(=O)C(C(=O)OC(C)C)=C1SC=CS1	inactive	
N#CSc1ccc(N)c([N+](=O)[O-])c1	inactive	
C[C@@H]1CN(c2c(F)c(N)c3c(=O)c(C(=O)O)cn(C4CC4)c3c2F)C[C@H](C)N1		-1.07% [at 15.8 µM]
CN(C)CCCSc1ccccc1NC(=O)/C=C/c1ccccc1	inactive	
CCCCCCCCCC[N+](C)(C)[O-]	inactive	
CCCCCCCCCCCCCCCC[N+](C)(C)CCN(Cc1ccc(OC)cc1)c1ncccn1	inactive	
Cc1c(C)c2c(c(C)c1OC(=O)CCC(=O)OCCO)CC[C@@](C)(CCC[C@H](C)CCC[C@H](C)CCCC(C)C)O2	inactive	
C=C[C@@H](C)CCC=C(C)C	inactive	

SMILES	outcome	activation
CO[Si](OC)(OC)OC	inactive	
O=C(/C=C/c1ccccc1)OC/C=C/c1ccccc1	inactive	
O=C(O)c1ccc2c(c1)nc(C(=O)NC1CCN(C3CC3)CC1)n2Cc1cc(-c2ccc(Cl)s2)on1		-0.617% [at 15.8 µM]
COc1ccccc1N1CCN(CCCCNC(=O)c2ccc(-c3ccc(C(C)=O)cc3)cc2)CC1	inactive	
CN=C(NC#N)NCCSCc1csc(N=C(N)N)n1	inactive	
COc1cccc([C@H](O)C2CCN(CCc3ccc(F)cc3)CC2)c1OC	inactive	
Nc1ccc(S(=O)(=O)Nc2ccccn2)cc1	inactive	
CCOC(CN1CCN(CC(C)C(=O)c2ccccc2)CC1)c1ccccc1 (stereo not given)		2.43% [at 15.8 µM]
Cc1ccc(C(=O)c2ccccc2)cc1	inactive	
CCCCCCCCCCCCS(=O)(=O)Cl		0.356% [at 15.8 µM]
CCCCNS(=O)(=O)c1ccc(C)cc1	inactive	
O=C(OCC1CO1)C1CCCCC1C(=O)OCC1CO1 (stereo not given)	inactive	
O=C(c1ccco1)N1CCNCC1	inactive	
CCCC(C)C	inactive	
CCOC(=O)c1ccc(I)cc1	inactive	
OCCC(O)CO (stereo not given)	inactive	
CC(C)CCCC(C)(C)O	inactive	
C[C@H]1O[C@@H](n2cc(F)c(=O)[nH]c2=O)[C@H](O)[C@@H]1O	inactive	
CC(CC1c2ccccc2CCc2ccccc21)CN(C)C (stereo not given)	inactive	
COc1cc2nc(N3CCN(C(=O)C4CCCO4)CC3)nc(N)c2cc1OC (stereo not given)	inactive	
